Results filed as inconclusive are left out. A call without a number means that no potency is given here. Active and inactive are the calls of the source. The call rests on the fitted dose curve; in most records, active means well fitted activation curve with a large enough effect; inconclusive means small, poorly fitted or top-dose-only effect; inactive means flat fitted curve, though single readings scatter.

The nature of this assay: qHTS assay to identify small molecule phospholipidosis (PLD) inducers (AID 1259344). The following applies: HepG2 phospholipidosis, LipidTOX Red imaging, 24 h; series mostly up to 38.3 µM. Put shortly:
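Phospholipidosis is scored by imaging LipidTOX-stained pits in HepG2 cells exposed to compound for 24 h at 37 C; pit counts and integrated intensities per well and per cell serve as outputs.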
`O=C1c2ccccc2-c2n[nH]c3cccc1c23`: the Potency result is “inactive”.

As for `C[C@]12O[C@H](C[C@]1(O)CO)n1c3ccccc3c3c4c(c5c6ccccc6n2c5c31)CNC4=O`, the Potency result was “inactive”.

For `C=CC[N+]1([C@H]2C[C@H]3[C@@H]4CC[C@H]5C[C@H](O)[C@@H](N6CCOCC6)C[C@]5(C)[C@H]4CC[C@]3(C)[C@H]2OC(C)=O)CCCC1`, the Potency entry is “inactive”.

Take `CCOC(=O)Cc1ccc(-c2ccccc2)cc1`: the Potency entry is “inactive”.

For the molecule `C[C@@H]1C(=O)NC2=Nc3cccc(Cl)c3CN21`, the Potency result was “inactive”.

As for `CN1C(C(=O)Nc2ccccn2)C(=O)c2sc(Cl)cc2S1(=O)=O` (centres undefined), the Potency result is “inactive”.

Consider `Cc1onc(-c2c(F)cccc2Cl)c1C(=O)N[C@@H]1C(=O)N2[C@@H]1SC(C)(C)[C@@H]2C(=O)O`, for which the Potency result is “inactive”.

With `CC(C)C[C@@H](NC(=O)[C@@H](O)[C@H](N)Cc1ccccc1)C(=O)O`, the Potency result was “inactive”.

With `O=C1c2c(O)cccc2[C@H]([C@@H]2O[C@H](CO)[C@@H](O)[C@H](O)[C@H]2O)c2cc(CO)cc(O)c21`, the Potency result was “inactive”.

As to `O=P(O)(O)C(O)(Cn1ccnc1)P(=O)(O)O`, the Potency entry is “inactive”.

As to `NC(=O)CC[C@@H]1NC(=O)[C@H](Cc2ccccc2)NC(=O)[C@H](Cc2ccc(O)cc2)NC(=O)[C@@H](N)CSSC[C@@H](C(=O)N2CCC[C@H]2C(=O)N[C@@H](CCCN=C(N)N)C(=O)NCC(N)=O)NC(=O)[C@H](CC(N)=O)NC1=O`, the Potency entry is “inactive”.

For `CCCCCCOC(=O)c1cccnc1`, the Potency result was “inactive”.

Regarding `CN1[C@@H](CC(=O)c2ccccc2)CCC[C@H]1C[C@H](O)c1ccccc1`, the Potency result was “inactive”.

As to `CCCn1c(=O)[nH]c(=O)c2[nH]cnc21`, the Potency entry is “inactive”.

As for `CN(Cc1ccccc1)Cc1ccccc1`, the Potency entry is “inactive”.

Consider `CC(C)OC(=O)Nc1ccc2nc(-c3cscn3)[nH]c2c1`, for which the Potency result is “inactive”.

For the molecule `C1CCc2nnnn2CC1`, the Potency result was “inactive”.

For the molecule `CO/N=C(\C(=O)N[C@@H]1C(=O)N2C(C(=O)O)=C(C[N+]3(C)CCCC3)CS[C@H]12)c1csc(N)n1`, the Potency entry was “inactive”.

Consider `O=C1CCC(c2ccccc2)(C2CCN(Cc3ccccc3)CC2)C(=O)N1` (centres undefined), for which the Potency result was “inactive”.

Regarding `C[Se]CC[C@H](N)C(=O)O`, the Potency result was “inactive”.

In the case of `CCOC(=O)[C@H](CCc1ccccc1)N[C@@H](C)C(=O)N1[C@H](C(=O)O)C[C@H]2CCCC[C@@H]21`, the Potency result is “inactive”.

Turning to `O=C(O)c1ccc(NC2OC[C@@H](O)[C@H](O)[C@H]2O)cc1` (some centres undefined), the Potency entry is “inactive”.

`CC(=O)N[C@@H](C=O)[C@H](O)[C@H](O)[C@@H](O)CO`: the Potency result was “inactive”.

On to `COc1cc2c(cc1OC)[C@@H](Cc1cc(OC)c(OC)c(OC)c1)[N+](C)(CCCOC(=O)CC/C=C/CCC(=O)OCCC[N+]1(C)CCc3cc(OC)c(OC)cc3[C@H]1Cc1cc(OC)c(OC)c(OC)c1)CC2` (some centres undefined), for which the Potency result was “inactive”.

On to `O=c1[nH]c(=O)n([C@H]2C[C@H](O)[C@@H](CO)O2)cc1/C=C/Br`, for which the Potency entry is “inactive”.

Consider `O=C(O)c1ccccc1[O-].O=C(O)c1ccccc1[O-].[Zn+2]`, for which the Potency entry was “inactive”.

On to `NC(N)=NCC1COC2(CCCCC2)O1` (centres undefined), for which the Potency result is “inactive”.

In the case of `CCc1cn([C@H]2C[C@H](O)[C@@H](CO)O2)c(=O)[nH]c1=O`, the Potency result is “inactive”.

Take `CCCCCCCCCCCCCC(=O)OCC(COP(=O)([O-])OCC[N+](C)(C)C)OC(=O)CCCCCCCCCCCCC` (centres undefined): the Potency entry was “inactive”.

In the case of `CCOC(=O)COc1ccc2c(=O)cc(-c3ccccc3)oc2c1`, the Potency result is “inactive”.

As for `CCCCCCCCCCCCCCCC(=O)OC[C@H](COP(=O)([O-])OCC[N+](C)(C)C)OC(=O)CCCCCCCCCCCCCCC`, the Potency entry is “inactive”.

Take `C/C(=C\C(=O)OCCCCCCCCC(=O)O)C[C@@H]1OC[C@H](C[C@@H]2O[C@H]2[C@@H](C)[C@H](C)O)[C@@H](O)[C@H]1O`: the Potency result is “inactive”.

For the molecule `CC[C@H]1OC(=O)C[C@@H](O)[C@H](C)[C@@H](O[C@@H]2O[C@H](C)[C@@H](O)[C@H](N(C)C)[C@H]2O)[C@@H](CCN2C[C@H](C)C[C@H](C)C2)C[C@@H](C)C(=O)/C=C/C(C)=C/[C@@H]1CO[C@@H]1O[C@H](C)[C@@H](O)[C@@H](OC)[C@H]1OC`, the Potency result was “inactive”.

Turning to `CO/N=C(\C(=O)N[C@@H]1C(=O)N2C(C(=O)O)=C(COC(C)=O)CS[C@H]12)c1csc(N)n1` (stereo in doubt), the Potency result was “inactive”.

As to `CC(=O)O[C@H]1C[C@@H]2CC[C@@H]3[C@H](CC[C@@]4(C)[C@H]3C[C@H]([N+]3(C)CCCCC3)[C@@H]4OC(C)=O)[C@@]2(C)C[C@@H]1[N+]1(C)CCCCC1`, the Potency result is “inactive”.

Consider `C[C@@H]1O[C@@H]1P(=O)(O)O`, for which the Potency entry is “inactive”.

In the case of `CC1=C(/C=C/C(C)=C/C=C/C(C)=C/C=C/C=C(C)/C=C/C=C(C)/C=C/C2=C(C)CCCC2(C)C)C(C)(C)CCC1`, the Potency result is “inactive”.

Take `CC(=O)OCC(=O)[C@@]1(O)CC[C@H]2[C@@H]3C[C@H](C)C4=CC(=O)C=C[C@]4(C)[C@H]3[C@@H](O)C[C@@]21C`: the Potency entry is “inactive”.

`CC1(C)S[C@@H]2[C@H](NC(=O)[C@H](N)c3ccc(O)cc3)C(=O)N2[C@H]1C(=O)O`: the Potency entry was “inactive”.
